Bioassay records deposited in PubChem by The Scripps Research Institute Molecular Screening Center.
hcDAF-12 act: activates DAF-12 receptor from parasite H. contortus; HEK293 hcDAF-12 lit1-tk-luc reporter, luminescence; 0% DMSO, 100% Δ7-dafachronic acid; activation, % at 6.8 µM; 1.4% of 370,000 active;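 active = activation above the mean of all tested compounds plus 3 SD, cut at about 5.5% in these data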;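 also: 100% = response to 3 µM Δ7-dafachronic acid high control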
ssDAF-12 act: activates DAF-12 receptor from parasite S. stercoralis; HEK293 ssDAF-12/GRIP1 lit1-tk-luc reporter, luminescence; % of 3 µM dafachronic acid response; activation, % at 6.8 µM; 1% of 370,000 active;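 active = activation above the mean over all tested compounds plus 3 SD, cut at about 0.9% in these data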;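 also: 0% = DMSO-only wells and 100% = 3 µM delta7-dafachronic acid wells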
DAX1 inh-1: inhibitors of DAX1 repression of SF-1 activated StAR promoter; HEK293T StAR-luciferase reporter, SF-1/DAX-1 repression relief; inhibition, % at 6.8 µM; 1.1% of 370,000 active;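 active = inhibition above the mean over all tested compounds plus 3 SD, cut at about 3.6% in these data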;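 also: 0% = DAX-1 cells with DMSO and 100% = cells lacking DAX-1 with DMSO; higher inhibition means more luminescence from relief of DAX-1 repression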
DAX1 inh-2: inhibits human nuclear receptor DAX1; inhibition, % at 6.75 µM; 0.99% of 340,000 active; HEK293 Gal4-DAX1 luciferase reporter, luminescence; P51843; AID 504766;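 active = inhibition above the mean over all tested compounds plus 3 SD, cut at about 4.2% in these data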;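 also: 0% = DAX1-transfected cells with DMSO and 100% = empty-vector control cells with DMSO; inhibition shows as a rise in luminescence from relieved DAX1 repression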
Target sequence (P51843 207-470 limits assumed): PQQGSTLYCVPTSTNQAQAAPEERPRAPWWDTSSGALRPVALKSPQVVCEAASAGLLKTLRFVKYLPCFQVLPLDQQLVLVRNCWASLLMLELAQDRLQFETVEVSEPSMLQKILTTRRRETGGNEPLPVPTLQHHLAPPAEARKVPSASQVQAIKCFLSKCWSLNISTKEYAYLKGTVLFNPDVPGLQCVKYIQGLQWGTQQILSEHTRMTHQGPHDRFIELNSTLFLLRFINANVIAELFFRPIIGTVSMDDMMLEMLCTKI
hgDAF12 agonist: agonists of H. glycines DAF-12 nuclear receptor | HEK293 GAL4-hgDAF12 UAS-luciferase reporter, agonist luminescence; normalized to butyrate control | activation, % at 6.8 µM | 1.8% of 370,000 active | AID 687014;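 active = activation above a cutoff set at the mean of all screened compounds plus 3 SD, cut at about 10% in these data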;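 also: 0% = DMSO wells and 100% = sodium butyrate wells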
The depositor's hits bear a star; . = no result given. In the library only some 4.1% were active in any assay of this set; here they are far more common.

SMILES	hcDAF-12 act	ssDAF-12 act	DAX1 inh-1	DAX1 inh-2	hgDAF12 agonist
COC(=O)C[C@@H]1CC[C@H]2[C@@H](COc3ccc(NS(=O)(=O)c4ccccc4F)cc3C(=O)N2C)O1	0	-1	0	.	-1
CCOc1ccc(N(CC(=O)Nc2ccc(C)cc2)S(=O)(=O)c2c(C)noc2C)cc1	0	-2	0	3	1
CC(C)(C)C(=O)O[C@@H]1CCC[C@@]2(C(=O)N(Cc3ccccc3)c3ccccc32)[C@H]1NC(=O)CCc1ccccc1	-3	-1	0	.	-1
CCCCNC(=O)C[C@H]1C[C@@]2(C(=O)OC)C(=C[C@H](C3CCCC3)O[C@@H]2C)N(Cc2ccco2)C1=O	-3	-2	-1	.	-1
CC(=O)Oc1ccc(-c2csc(Nc3cccc(C)n3)n2)cc1	4	2.4*	2	5.5*	9
CN(C)/C=C(/C(=O)c1ccccc1Cl)S(=O)(=O)c1ccccc1	-1	-1	2	3	-2
O=C(Cc1ccc(NC(=O)C2CCCN(C(=O)c3ccccc3)C2)cc1)Nc1cccc(C(=O)N2CCCCC2)c1 (stereo not drawn)	0	-1	1	.	0
CCCCOCCCNC(=O)C[C@H]1C[C@@]2(C(=O)OC)C(=C[C@H](C(C)(C)C)O[C@@H]2C)N(Cc2ccccc2)C1=O	0	-1	-1	.	1
CC(CCOC1=NS(=O)(=O)c2ccccc21)NC(=O)C(=O)Nc1ccccc1 (stereo not drawn)	0	0	0	3	5
Cc1ccc(S(=O)(=O)Nc2nc3ccc(N)cc3s2)cc1	-2	-1	0	0	-1
O=C(c1cc(COc2ccc3c(c2)CCCC3)on1)N1CCCC1	4	1	4.0*	4	10
Cc1cc(SCC(=O)O)nc2ccccc12	0	-1	0	-1	0
CC(=O)CSc1nnc(-c2ccc(S(=O)(=O)N3CCOCC3)cc2)n1C	0	-1	0	5.4*	0
O=S(=O)(c1ccc(Br)s1)N1CCN(c2ccc(F)cc2)CC1	1	-1	0	-1	-1
Cn1c(-c2nonc2N)nc2ccccc21	-3	-2	0	-1	5
Cc1cccc(C(=O)Nc2nc3ncccn3c2-c2ccc(F)c(F)c2)c1	-4	-1	-1	.	-3
CCCCC(C(=O)O)C(C)CC(=O)Nc1nncs1 (stereo not drawn)	1	-1	0	4.7*	5
COc1cccc(CN2CC(C(=O)N(C)CC3CCOCC3)CCC2=O)c1 (stereo not drawn)	1	-1	0	1	0
Cc1nc2ccccc2c2oc(C(=O)NCCN3CCN(C)CC3)cc12	0	-1	0	3	12*
COC(=O)[C@]12C[C@H](CC(=O)NCc3cccc(C(F)(F)F)c3)C(=O)N(CCC3=CCCCC3)C1=C[C@H](COCc1ccccc1)O[C@@H]2C	-2	-2	-1	.	-1
C[C@@H]1CN([C@@H](C)CO)C(=O)CCCn2nncc2CO[C@H]1CN(C)Cc1ccc(O)cc1	0	-1	0	.	-2
CC(COc1ccc(OC(F)(F)F)cc1)CN1CCC(C(O)(c2ccccc2)c2ccccc2)CC1 (stereo not drawn)	-1	-1	-2	.	1
CCCCN(CCCC)S(=O)(=O)c1c(C)[nH]c(=O)[nH]c1=O	1	-1	1	0	-1
CC(C)C[C@H]1COc2cccc(F)c2S(=O)(=O)N1Cc1cn(Cc2ccc(C(F)(F)F)cc2)nn1	-3	-1	-1	.	2
CN1CCc2c(sc(/N=C/c3c[nH]c4ccccc34)c2C(N)=O)C1	5.9*	0	0	.	3
SMILES	hcDAF-12 act	ssDAF-12 act	DAX1 inh-1	DAX1 inh-2	hgDAF12 agonist
O=C(/C=C/c1cccs1)Nc1ccc(N2CCOCC2)c(S(=O)(=O)Nc2cc(Cl)ccc2Cl)c1	5.7*	-1	0	-1	5
CC(=O)c1cnc(Nc2ccc(C)cc2)s1	1	-1	2	4.7*	9
COc1ccccc1N1CCN(C(=O)c2cc3c(C)nn(-c4ccccc4)c3s2)CC1	-1	-2	-2	.	-2
N#Cc1cc2cc3c(cc2nc1N1CCCCC1)OCCO3	6.2*	0	-1	2	-5
O=C(O)CSCC(=O)Nc1ccccn1	-2	-1	1	5.4*	0
COc1ccc(NC(=O)Nc2ccc(F)cc2F)cc1	3	1.1*	1	3	6
N#CCC(=O)N1CCN(C=O)CC1	-2	-2	-1	4.7*	-1
Cc1cc[n+](C2=C([O-])c3ccccc3C(=O)/C2=N\S(=O)(=O)c2cccs2)cc1C	3	0	-1	4.5*	-3
COc1cccc(N2CCN(CC(=O)NCc3ccco3)CC2)c1	-1	-1	0	.	-2
CC(C(=O)Nc1ccccn1)c1ccccc1 (stereo not drawn)	1	0.9*	0	0	0
CC(C)N(c1nnc(N)s1)C(C)C	3	0	-1	5.0*	0
Fc1cccc(CSc2nc3ccncc3[nH]2)c1	2	-1	4.4*	1	4
CNc1ncnc2c1ncn2[C@H]1CN(Cc2ccncc2)C[C@@H](CO)O1	-2	-2	-1	.	2
COCCCNC(=O)c1ccc(OC)c(OC2CCN(C(C)C)CC2)c1	-2	-1	0	5.2*	0
COCCNc1nc2ccccc2n2cnnc12	-1	-1	0	4.3*	-1
Cc1cc(C(=O)Nc2ccc(N3CCOCC3)c(Cl)c2)c(C)o1	2	-1	0	4.2*	1
CCc1ccc(OCC(=O)NC(=S)Nc2ccc(F)cc2)c(Br)c1	2	-1	0	2	3
COc1ccc(S[C@]2(C(=O)N3CCN(c4ncccn4)CC3)CC(=O)N(C(=O)Nc3ccc(C)c(Cl)c3)[C@@H]2c2ccc(OC)cc2)cc1	-1	-1	0	.	1
CCCCCCCCN1C(=O)N2Cc3ccc(C)cc3C2CS1(=O)=O (stereo not drawn)	-1	-1	0	.	2
O=C1N(CCCO)CCC12CCCCC2	0	-1	0	.	0
O=C(O)c1nn(Cc2nc3ccccc3o2)c(=O)c2ccccc12	5.9*	0	0	0	-1
Cc1ccc2oc(-c3ccc(NC(=O)c4ccncc4)cc3O)nc2c1	0	0	1	1	12*
CCOC(=O)Cn1cc(CN2C(C(=O)OC)CN(C3CC3)CCS2(=O)=O)nn1 (stereo not drawn)	-2	-1	0	.	4
O=C(CN1CCOc2ccccc21)NC1CCCCCCC1	5.8*	1	0	4.8*	-1
Cc1ccc(NCc2ccc(O)c3ncccc23)cc1	0	0	0	0	1
COc1ccc2c(c1)CCCN2C(=O)C1CCCN(S(=O)(=O)c2ccc(Br)s2)C1 (stereo not drawn)	-3	-2	-1	.	-3
